Measurements: PubChem BioAssay (Tox21)
Results filed as inconclusive are left out. Calls of active or inactive are those of the source. Unless noted, calls follow the shape of the dose curve; as a rule, active = well fitted curve in the direction sought with a large enough effect in the repeat runs; inconclusive = weak or mixed curves; inactive = no such curve, though single readings can be large; an effect the other way counts as inactive or inconclusive.

Legend:
[1] = qHTS assay to identify small molecule antagonists of the thyroid receptor (TR) signaling pathway - cell viability counter screen (AID 743064); also: nearly all actives have a fitted effect of over 50% in size
Procedure, shortened: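 In rat pituitary GH3.TRE-Luc reporter cells co-exposed to compound and 1 nM T3 for 23.5 h, cytotoxicity was assessed with CellTiter-Fluor in the same wells, read by fluorescence.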

[2] = test system: thyroid hormone receptor (rat, GH3 cells); assay: qHTS assay to identify small molecule agonists of the thyroid receptor (TR) signaling pathway (AID 743066; calls by dose curve)
[3] = target: Estrogen receptor (Homo sapiens) (UniProt P03372); assay: qHTS assay to identify small molecule antagonists of the estrogen receptor alpha (ER-alpha) signaling pathway (AID 743069; active = well fitted curve in the direction sought with a large enough effect in the signal ratio in the repeat runs, not every such curve was filed as active; the % refers to the signal ratio)
Procedure, shortened: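 In this cell-based reporter format, GripTite HEK293 cells harbouring ER-alpha-UAS-bla were grown overnight with 2% charcoal-stripped FBS, dosed with DMSO-dissolved compounds, then challenged with 17beta-estradiol. After 18 hr at 37C, beta-lactamase activity was detected by FRET fluorescence.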

[4] = qHTS assay to identify small molecule antagonists of the estrogen receptor alpha (ER-alpha) signaling pathway - cell viability counter screen (AID 743074; calls by dose curve; also: nearly all actives have a fitted effect of over 45% in size)
[5] = target: Estrogen receptor (Homo sapiens) (UniProt P03372); assay: qHTS assay to identify small molecule agonists of the estrogen receptor alpha (ER-alpha) signaling pathway (AID 743075; calls by dose curve)
[6] = target: Estrogen receptor (Homo sapiens) (UniProt P03372); assay: qHTS assay to identify small molecule agonists of the estrogen receptor alpha (ER-alpha) signaling pathway using the BG1 cell line (AID 743079); also: nearly all actives have a fitted effect of over 20% in size
[7] = qHTS assay to identify small molecule antagonists of the estrogen receptor alpha (ER-alpha) signaling pathway using the BG1 cell line (AID 743080; calls by dose curve;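 also: BG1 cells stimulated with 17beta-estradiol alongside compound; series mostly up to about 70 µM; nearly all actives have a fitted effect of over 25% in size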)
Procedure, shortened: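 Luminescence from a 4×ERE-luciferase reporter in BG1-Luc-4E2 cells served as read-out. Cells, pre-cultured 5 days in stripped-serum phenol-red-free medium, were exposed to compound with 17beta-estradiol co-stimulation for 21.5 h at 37 C.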

[8] = qHTS assay to identify small molecule antagonists of the estrogen receptor alpha (ER-alpha) signaling pathway using the BG1 cell line - cell viability counter screen (AID 743081);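 also: compound given together with 17beta-estradiol as the ER stimulus; series mostly up to about 70 µM; nearly all actives have a fitted effect of over 45% in size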
[9] = target: Aromatase (Homo sapiens) (UniProt P11511); assay: qHTS assay to identify aromatase inhibitors (AID 743083); also: series mostly up to about 70 µM; nearly all actives have a fitted effect of over 55% in size
[10] = qHTS assay to identify aromatase inhibitors - cell viability counter screen (AID 743084);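 also: cells stimulated with testosterone during compound exposure; nearly all actives have a fitted effect of over 55% in size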
[11] = target: Aryl hydrocarbon receptor (Homo sapiens) (UniProt P35869); assay: qHTS assay to identify small molecule that activate the aryl hydrocarbon receptor (AhR) signaling pathway (AID 743085); also: nearly all actives have a fitted effect of over 15% in size; also: potency is read from the fitted curve at half-maximal effect;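 as to activation: HG2L7.5c1 human HepG2 liver cells with stably integrated DRE-driven firefly reporter; series mostly up to about 70 µM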
Procedure, shortened: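 AhR agonist activity is inferred from enhanced light output of a DRE-controlled firefly luciferase reporter in HepG2 cells, measured with ONE-Glo following 24 h treatment at 37C.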

[12] = qHTS assay to identify small molecule that activate the aryl hydrocarbon receptor (AhR) signaling pathway - cell viability counter screen (AID 743086);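 also: HepG2 liver cells carrying the AhR DRE luciferase reporter; series mostly up to about 70 µM; nearly all actives have a fitted effect of over 45% in size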
Procedure, shortened: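 HepG2-AhR-luc (HG2L7.5c1) cells, 4000/well, treated 24 h at 37 C with compound; viability measured as CellTiter-Fluor fluorescence after 30 min in the same wells as the luciferase read.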

[13] = target: Peroxisome proliferator-activated receptor gamma (Homo sapiens) (UniProt P37231); assay: qHTS assay to identify small molecule agonists of the peroxisome proliferator-activated receptor gamma (PPARg) signaling pathway (AID 743094; active = well fitted activation curve with a large enough effect in the signal ratio in the repeat runs, not every such curve was filed as active; the % refers to the signal ratio; also: potency is read from the fitted curve at half-maximal effect)
Procedure, shortened: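 Reporter activation was scored by fluorescence of cleaved LiveBLAzer B/G substrate (1 h, room temperature) in PPARg-bla HEK293H cells previously treated 17 h at 37C with DMSO-dissolved compounds.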

[14] = target: Peroxisome proliferator-activated receptor gamma (Homo sapiens) (UniProt P37231); assay: qHTS assay to identify small molecule antagonists of the peroxisome proliferator-activated receptor gamma (PPARg) signaling pathway (AID 743191; calls by dose curve; also: series mostly up to about 63 µM; nearly all actives have a fitted effect of over 30% in size)
Procedure, shortened: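 GeneBLAzer PPARg UAS-bla HEK293H cells, 5 h post-plating, exposed to compounds 17 h at 37C. LiveBLAzer B/G FRET substrate added for 1 h at room temperature; beta-lactamase reporter read by fluorescence intensity.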

[15] = qHTS assay to identify small molecule antagonists of the peroxisome proliferator-activated receptor gamma (PPARg) signaling pathway - cell viability counter screen (AID 743194); also: nearly all actives have a fitted effect of over 55% in size
Procedure, shortened: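 Cytotoxicity counter screen in PPARg-bla HEK293H cells, same wells as reporter assay. Compounds plus 50 nM rosiglitazone (final) for 17 h at 37 C, then viability read by CellTiter-Glo luminescence.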

[16] = qHTS assay for small molecule agonists of the antioxidant response element (ARE) signaling pathway (AID 743202; active = well fitted activation curve with a large enough effect in the signal ratio in the repeat runs, not every such curve was filed as active; the % refers to the signal ratio)
Procedure, shortened: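 HepG2 ARE-bla cells; 16 h treatment at 37 C; FRET-based beta-lactamase fluorescence read after 2 h substrate incubation at room temperature.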

[17] = qHTS assay for small molecule activators of the heat shock response signaling pathway - cell viability counter screen (AID 743209); also: nearly all actives have a fitted effect of over 50% in size
Procedure, shortened: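 Viability of HSE-bla HeLa cells is measured with CellTiter-Glo in the wells already used for the reporter read. Compound exposure lasts 5 h at 37 C, and luminescence is read after 30 min at room temperature.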

[18] = qHTS assay for small molecule activators of the heat shock response signaling pathway (AID 743210; active = well fitted activation curve with a large enough effect in the signal ratio in the repeat runs, with a control signal flat, not every such curve was filed as active; the % refers to the signal ratio;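 also: HeLa cells with beta-lactamase reporter driven by heat shock elements; series mostly up to about 63 µM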)
Procedure, shortened: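 Following overnight attachment, HSE-bla HeLa cells received test compounds for 5 h at 37 C; beta-lactamase activity was then detected via FRET substrate fluorescence.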

[19] = qHTS assay to identify small molecule antagonists of the thyroid receptor (TR) signaling pathway (AID 743065); also: series mostly up to about 70 µM; nearly all actives have a fitted effect of over 55% in size
Procedure, shortened: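 GH3.TRE-Luc rat pituitary cells (two TREs driving luciferase) were dosed with compound, then stimulated with 1 nM T3 (final) for 23.5 h at 37 C. ONE-Glo luminescence was the read-out, with CellTiter-Fluor fluorescence as the cytotoxicity counter-screen.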

[20] = qHTS assay for small molecule agonists of the antioxidant response element (ARE) signaling pathway - cell viability counter screen (AID 743203; calls by dose curve; also: nearly all actives have a fitted effect of over 55% in size)
Procedure, shortened: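 Viability counter screen: stably transfected ARE-bla HepG2 line, 16 hrs compound exposure at 37C/5% CO2, ATP-based CellTiter-Glo luminescence measured in the reporter wells.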
% is scaled to controls: 0 for no effect and ±100 for the full control effect.

Chain of Peroxisome proliferator-activated receptor gamma (Homo sapiens) (P37231 whole entry, looked up): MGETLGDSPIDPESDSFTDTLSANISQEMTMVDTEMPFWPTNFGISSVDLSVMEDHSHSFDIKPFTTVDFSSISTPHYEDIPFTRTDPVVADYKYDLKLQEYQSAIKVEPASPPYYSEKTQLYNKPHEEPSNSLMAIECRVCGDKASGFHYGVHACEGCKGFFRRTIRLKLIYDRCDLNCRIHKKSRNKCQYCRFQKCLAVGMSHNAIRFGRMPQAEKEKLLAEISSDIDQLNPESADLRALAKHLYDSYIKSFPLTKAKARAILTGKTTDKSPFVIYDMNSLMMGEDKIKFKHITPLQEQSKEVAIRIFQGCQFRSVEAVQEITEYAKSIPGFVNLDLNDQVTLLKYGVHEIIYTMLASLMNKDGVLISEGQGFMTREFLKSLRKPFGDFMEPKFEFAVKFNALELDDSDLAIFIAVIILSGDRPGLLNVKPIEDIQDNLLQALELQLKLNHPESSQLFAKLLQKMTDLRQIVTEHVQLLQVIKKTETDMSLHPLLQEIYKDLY
Chain of Aryl hydrocarbon receptor (Homo sapiens) (P35869 whole entry, looked up): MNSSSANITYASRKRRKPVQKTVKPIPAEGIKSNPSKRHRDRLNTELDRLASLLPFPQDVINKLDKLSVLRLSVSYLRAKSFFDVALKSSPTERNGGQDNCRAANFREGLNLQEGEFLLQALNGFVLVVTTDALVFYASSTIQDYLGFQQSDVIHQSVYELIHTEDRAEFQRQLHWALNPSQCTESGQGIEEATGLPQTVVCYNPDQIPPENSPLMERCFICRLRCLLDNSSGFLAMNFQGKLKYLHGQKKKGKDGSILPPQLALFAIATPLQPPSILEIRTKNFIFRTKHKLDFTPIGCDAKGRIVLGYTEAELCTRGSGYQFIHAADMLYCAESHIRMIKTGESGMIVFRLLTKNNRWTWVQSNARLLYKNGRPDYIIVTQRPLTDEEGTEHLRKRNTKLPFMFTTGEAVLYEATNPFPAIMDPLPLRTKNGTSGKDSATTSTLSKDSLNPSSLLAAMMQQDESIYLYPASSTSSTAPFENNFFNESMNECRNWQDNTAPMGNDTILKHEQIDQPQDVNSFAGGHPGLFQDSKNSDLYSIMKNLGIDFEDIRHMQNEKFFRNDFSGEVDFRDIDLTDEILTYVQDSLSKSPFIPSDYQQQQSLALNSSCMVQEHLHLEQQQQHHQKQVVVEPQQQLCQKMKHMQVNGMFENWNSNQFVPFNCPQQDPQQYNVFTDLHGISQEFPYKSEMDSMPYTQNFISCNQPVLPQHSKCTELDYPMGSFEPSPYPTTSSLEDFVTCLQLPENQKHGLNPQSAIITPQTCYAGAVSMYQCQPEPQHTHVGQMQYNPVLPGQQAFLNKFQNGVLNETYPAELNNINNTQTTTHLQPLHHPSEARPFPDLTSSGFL
Chain of Estrogen receptor (Homo sapiens) (P03372 whole entry, looked up): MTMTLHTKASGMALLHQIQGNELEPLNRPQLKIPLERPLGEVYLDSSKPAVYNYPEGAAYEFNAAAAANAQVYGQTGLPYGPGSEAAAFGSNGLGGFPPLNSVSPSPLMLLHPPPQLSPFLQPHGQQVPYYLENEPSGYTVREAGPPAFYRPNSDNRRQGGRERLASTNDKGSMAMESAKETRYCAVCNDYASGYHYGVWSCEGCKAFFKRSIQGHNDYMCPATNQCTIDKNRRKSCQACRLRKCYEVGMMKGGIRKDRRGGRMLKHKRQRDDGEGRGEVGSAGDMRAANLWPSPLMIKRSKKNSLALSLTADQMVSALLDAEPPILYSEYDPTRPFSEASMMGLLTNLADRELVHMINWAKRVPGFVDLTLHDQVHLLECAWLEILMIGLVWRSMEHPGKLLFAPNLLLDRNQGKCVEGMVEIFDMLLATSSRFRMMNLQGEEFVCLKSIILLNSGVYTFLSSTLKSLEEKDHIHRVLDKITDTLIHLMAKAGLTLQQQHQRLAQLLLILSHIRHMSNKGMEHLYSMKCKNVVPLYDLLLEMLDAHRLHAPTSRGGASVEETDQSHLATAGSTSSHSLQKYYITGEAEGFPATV
Chain of Aromatase (Homo sapiens) (P11511 whole entry, looked up): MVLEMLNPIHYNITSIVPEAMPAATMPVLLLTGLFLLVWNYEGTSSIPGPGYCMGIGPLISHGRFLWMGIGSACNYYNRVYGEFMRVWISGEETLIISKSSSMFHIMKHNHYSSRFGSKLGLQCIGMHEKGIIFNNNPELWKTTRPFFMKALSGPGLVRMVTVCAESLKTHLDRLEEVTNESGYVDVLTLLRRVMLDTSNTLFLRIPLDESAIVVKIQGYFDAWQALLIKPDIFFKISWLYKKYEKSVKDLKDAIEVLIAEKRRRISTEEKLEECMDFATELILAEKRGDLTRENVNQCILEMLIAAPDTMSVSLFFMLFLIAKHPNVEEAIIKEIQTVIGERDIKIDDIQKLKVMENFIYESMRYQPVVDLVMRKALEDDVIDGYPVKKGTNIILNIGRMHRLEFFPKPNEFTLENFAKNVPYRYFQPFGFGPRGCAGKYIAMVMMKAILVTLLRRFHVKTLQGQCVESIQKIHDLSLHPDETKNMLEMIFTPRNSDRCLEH

CCCCCC(C)O (stereo not drawn)
inactive: Potency [1] | outcome [2] | outcome [3] | outcome [4] | Potency [5] | Potency [6] | outcome [7] | Potency [8] | outcome [9] | Potency [10] | Potency [11] | Potency [12] | Potency [13] | outcome [14] | outcome [15] | Potency [16] | Potency [17] | outcome [18]

COc1c2occc2c(OC)c2c(=O)cc(C)oc12
inactive: Potency [1] | Potency [19] | outcome [2] | Potency [8] | outcome [9] | Potency [10] | Potency [12] | Potency [13] | outcome [14] | outcome [15] | Potency [16] | outcome [20] | Potency [17] | outcome [18]
active: Potency [11] 0.114 µM

Cc1ccc(C(=O)O)cc1[N+](=O)[O-]
inactive: Potency [1] | outcome [2] | outcome [3] | outcome [4] | Potency [5] | Potency [6] | outcome [7] | Potency [8] | outcome [9] | Potency [10] | Potency [11] | Potency [12] | Potency [13] | outcome [15] | Potency [16] | outcome [20] | Potency [17] | outcome [18]

C=CC(=O)CCCCC
inactive: Potency [1] | Potency [19] | outcome [2] | Potency [8] | outcome [9] | Potency [10] | Potency [11] | Potency [12] | Potency [13] | outcome [15] | Potency [16] | outcome [20] | Potency [17] | outcome [18]

O=C(O)CONC(=O)c1ccccc1
inactive: Potency [1] | Potency [19] | outcome [2] | outcome [4] | Potency [8] | Potency [12] | outcome [15] | Potency [16] | outcome [20] | Potency [17] | outcome [18]

CN(C)CC/C=C1/c2ccccc2COc2ccc(CC(=O)O)cc21
inactive: Potency [1] | Potency [19] | outcome [2] | outcome [4] | Potency [8] | outcome [15] | Potency [16] | Potency [17] | outcome [18]

OCC1(CO)COCOC1
inactive: Potency [1] | Potency [19] | outcome [2] | outcome [4] | Potency [8] | outcome [9] | Potency [10] | Potency [11] | Potency [12] | Potency [13] | outcome [14] | outcome [15] | Potency [16] | outcome [20] | Potency [17]

CC(=O)CC(=O)Nc1ccc(C)cc1C
inactive: Potency [1] | Potency [19] | outcome [2] | outcome [4] | Potency [8] | outcome [9] | Potency [10] | Potency [11] | outcome [15] | Potency [16] | outcome [20] | Potency [17]

CC(O)CC(C)O (stereo not drawn)
inactive: Potency [1] | Potency [19] | outcome [2] | outcome [4] | Potency [8] | outcome [9] | Potency [10] | Potency [11] | Potency [13] | outcome [14] | outcome [15] | Potency [16] | outcome [20] | Potency [17] | outcome [18]

CCn1cc(C(=O)O)c(=O)c2cnc(N3CCCC3)nc21
inactive: Potency [1] | Potency [19] | outcome [2] | outcome [4] | Potency [8] | activity change, negative = cytotoxicity [15] -3.06% [at 13.2 µM] | activation [16] -1.91% [at 8.36 µM] | activity change, negative = cytotoxicity [17] 1.32% [at 13.2 µM] | activation [18] -0.943% [at 13.2 µM]

COS(=O)(=O)O
inactive: Potency [1] | Potency [19] | outcome [2] | outcome [4] | Potency [8] | outcome [9] | Potency [10] | Potency [11] | Potency [12] | outcome [15] | Potency [16] | outcome [20] | Potency [17]

CCCCCC/C=C/C(=O)OC
inactive: Potency [1] | Potency [19] | outcome [2] | outcome [4] | Potency [8] | outcome [9] | Potency [10] | Potency [11] | Potency [12] | Potency [13] | outcome [15] | Potency [16] | outcome [20] | Potency [17] | outcome [18]

CC(C)[C@H]1CC[C@H](C)C[C@@H]1O
inactive: Potency [1] | Potency [19] | outcome [2] | outcome [4] | Potency [8] | outcome [9] | Potency [10] | Potency [11] | Potency [12] | Potency [13] | outcome [15] | Potency [16] | outcome [20] | Potency [17]

CNCCS(=O)(=O)O
inactive: Potency [1] | Potency [19] | outcome [2] | outcome [4] | Potency [8] | outcome [9] | Potency [10] | Potency [11] | Potency [13] | outcome [14] | outcome [15] | Potency [16] | outcome [20] | Potency [17] | outcome [18]

N#Cc1cscn1
active: Potency [13] 54.9 µM
inactive: Potency [1] | Potency [19] | outcome [2] | Potency [8] | outcome [9] | Potency [10] | Potency [11] | outcome [14] | outcome [15] | Potency [16] | outcome [20] | Potency [17] | outcome [18]

CC(=O)c1cc(C)oc1C
inactive: Potency [1] | Potency [19] | outcome [2] | outcome [4] | Potency [8] | outcome [9] | Potency [10] | Potency [11] | Potency [12] | Potency [13] | outcome [14] | outcome [15] | Potency [16] | outcome [20] | Potency [17] | outcome [18]
